FECH inh = blocks human mitochondrial ferrochelatase activity | hit rate 3.3% among 20,000 | calls only at 10 µM (by protocol) | P22830 | purified FECH, Ni-mesoporphyrin absorbance 550 nm;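 active = enzyme reaction rate more than 3 SD below the solvent-only control wells on the same plate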;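 note: lower slope than DMSO wells means FECH inhibition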
Target sequence (P22830 whole entry, looked up): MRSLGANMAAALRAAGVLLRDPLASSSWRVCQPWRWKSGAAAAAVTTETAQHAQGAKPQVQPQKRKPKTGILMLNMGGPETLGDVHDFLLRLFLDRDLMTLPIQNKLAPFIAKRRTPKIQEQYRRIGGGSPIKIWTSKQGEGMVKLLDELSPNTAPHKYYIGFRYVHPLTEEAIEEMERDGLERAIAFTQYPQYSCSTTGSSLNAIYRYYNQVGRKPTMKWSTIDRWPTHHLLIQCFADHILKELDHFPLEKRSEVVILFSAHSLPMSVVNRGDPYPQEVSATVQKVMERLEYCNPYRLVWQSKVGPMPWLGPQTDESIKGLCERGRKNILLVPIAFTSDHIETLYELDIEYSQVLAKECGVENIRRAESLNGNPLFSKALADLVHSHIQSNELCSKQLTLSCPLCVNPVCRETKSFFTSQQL
The depositor's hits bear a star; i = inactive; + = active, no number. Only a selection was taken, and hits are over-represented in it overall.

SMILES | FECH inh
CCC(=O)Nc1ccccc1-c1nnc(SCC(=O)Nc2cccc(C)c2C)[nH]c1=O | i
Cc1ccc(NC(=O)c2nc3ccccc3n(C)c2=O)c(C)c1 | i
COc1ccc(Nc2cc(C)nc(N3CCN(S(=O)(=O)c4ccc5c(c4)Cc4ccccc4-5)CC3)n2)cc1 | i
CC(=O)NCC1=CCCN(Cc2nccn2C(C)C)C1 | i
CCC(C(=O)Nc1ccc(Nc2nc(C)cc(N(C)C)n2)cc1)c1ccccc1 (stereo not given) | +
C=Cc1ccc(Cn2c(=O)c3cnc(-c4ccc(OC)cc4)nc3n(CC)c2=O)cc1 | i
C=C(C)COc1ccccc1C(=O)N1CCc2[nH]nc(C(C)C)c2C1 | i
Cc1ccccc1-c1nc2nc(CNc3ccccc3F)cc(=O)n2[nH]1 | +
COc1ccc(NC(=O)C2CCCN(c3ccc(-c4ccc(C)cc4)nn3)C2)cc1 (stereo not given) | i
CC(C)CN(CC(C)C)c1ncc(NS(=O)(=O)c2ccccc2)cc1C(=O)O | i
CCCc1c(C)nc2ncnn2c1Sc1ccccc1NC(=O)c1cccc(OC)c1 | +
Cc1cccc(C)c1NCc1cc(=O)n2[nH]c(-c3ccc(C(C)(C)C)cc3)nc2n1 | +
O=C1CN(C(=O)CN2c3ccc(Br)cc3-c3ccccc3S2(=O)=O)c2ccccc2N1 | i
Cn1c(=O)c(C(=O)N2CCN(c3ncccn3)CC2)nc2ccccc21 | i
CC(=O)Nc1ccc(S(=O)(=O)NCc2nc3cccnc3n2C)cc1 | i
CCOc1ccccc1C(=O)NC1CC(=O)N(c2ccc(F)cc2)C1 (stereo not given) | i
Cc1ccc(NC(=O)CN2CCCC(OCc3ccccn3)C2)cc1C (stereo not given) | +
CNC(=O)C1CCC(Cn2c(=O)c3sccc3n(CC(=O)Nc3cccc(C)c3)c2=O)CC1 (stereo not given) | i
CCCCNC(=O)CC1CCN(S(=O)(=O)c2ccccc2)CC1 | i
NS(=O)(=O)c1ccc(NC(=O)c2cc(-c3ccccc3)on2)cc1 | i
CCOc1ccccc1CN(C(=O)c1cn(CC)c2nc(C)ccc2c1=O)C1CC1 | i
CCCc1cc(Sc2ccc(NC(=O)Nc3cccc(C)c3)cc2)n2ncnc2n1 | i
O=C(c1ccc(-c2ccoc2)nc1)N1CCC(CCn2cccn2)CC1 | i
CCCC(=O)Nc1cc2c(cc1OC)NC(=O)CC2c1ccc(Cl)s1 (stereo not given) | i
CCOc1ccc(CNC(=O)CCn2cnc3onc(-c4cc(F)cc(F)c4)c3c2=O)cc1 | i
SMILES | FECH inh
CCc1ccc2c(c1)-c1ccccc1S(=O)(=O)N2CC(=O)NCCN1CCOCC1 | i
CCCOCCN1CCN(c2ncnc3[nH]ccc23)CC1 | i
Cc1cccc(SC2CCN(CCC(F)(F)F)CC2)c1 | i
COc1ccc(OC)c(NC(=O)CN2CCCN(Cc3cccc(C)c3)S2(=O)=O)c1 | +
O=C(c1cn2ccsc2n1)N1C[C@H]2OC(=O)N(Cc3ccccn3)[C@H]2C1 | i
COC(=O)[C@@H]1C[C@@H](NC(=O)c2ccc(-c3ccc(OC)cc3)o2)CN1C | i
CCn1c(=O)n(CCCN(C)C)c(=O)c2cnc(-c3ccc(OC)cc3)nc21 | i
Nc1nc(NCc2ccccc2)nc(-c2ccccc2CO)n1 | i
CCC(NC(=O)c1cc(Cn2cnc3ccccc32)[nH]n1)c1cc(C)ccn1 (stereo not given) | i
CCC(=O)Nc1ccc(S(=O)(=O)NCCn2c(-c3ccc(C)cc3)nc3cccnc32)cc1 | +
O=C(CN1N=C(c2ccccc2)c2ccccc2S1(=O)=O)Nc1cccc(Cl)c1 | +
O=C(O)CN1C(=O)C2CCCCN2c2ccc(C(=O)N3CCCCC3)cc21 (stereo not given) | i
CSc1cccc(NC(=O)CN2CCCN(Cc3cccc(C)c3)S2(=O)=O)c1 | i
O=C(Nc1nc2n(n1)C(c1ccc(F)cc1)C=C(c1ccc(Cl)cc1)N2)c1ccccc1 (stereo not given) | i
Cn1nnnc1SCCNC(=O)c1cnn2ccn(C)c12 | i
CCOCCCNC(=O)C1CCN(c2ccc(-c3cccc(C)c3)nn2)CC1 | i
CCCC(C(=O)Nc1ccccc1F)N1Cc2ccccc2C1=O (stereo not given) | i
CCCc1c(C)nc2ncnn2c1Sc1ccc(NC(=O)Nc2cc(C)cc(C)c2)cc1 | i
CSc1nc(Nc2ccc(Cl)c(Cl)c2)c(C#N)c(-c2ccc(C)cc2)n1 | i
Cc1ccc(-n2ncc3c(-n4nc(C)cc4NC(=O)c4ccc(C)c(C)c4)ncnc32)c(C)c1 | i
Cc1ccc(C(C)NC(=O)CN2CCS(=O)(=O)CC2)cc1 (stereo not given) | i
COc1ccc(Cl)cc1NCc1cc(=O)n2[nH]c(-c3ccccc3C)nc2n1 | i
CC(COc1ccccc1)NCc1ccc2c(c1)n(C)c(=O)n2C (stereo not given) | i
Cc1ccc(C(=O)N2CCc3c(c(C(=O)NCc4ccccc4)nn3C)C2)cc1 | +
CCOc1ccc(N(Cc2nc3nc(C)cc(C)n3n2)C(=O)c2ccc(C)cc2)cc1 | +
SMILES | FECH inh
COc1ccc(CNc2nc3nc(CNc4ccc(Cl)cc4)cc(=O)n3[nH]2)cc1 | i
Cc1ccccc1-c1nc2nc(CNc3cccc(C(F)(F)F)c3)cc(=O)n2[nH]1 | i
Cc1ccc(Cl)cc1NC(=O)CN1CCN(Cc2ccc(F)cc2Cl)S1(=O)=O | i
COc1ccccc1CNC(=O)c1nc[nH]c1C(=O)NCc1cccnc1 | +
COc1cccc(-c2cc(Cn3cc(-c4cccc(O)c4)nn3)no2)c1 | i
Cc1cc(N2CCOCC2)nc(N2CCN(S(=O)(=O)c3ccc(Cl)cc3)CC2)n1 | i
Cc1ccccc1-c1nc2nc(CNc3ccc(Br)cc3)cc(=O)n2[nH]1 | +
Cc1ccc(NCc2cc(=O)n3[nH]c(NCc4ccc(F)cc4)nc3n2)cc1 | i
Cc1nnc(SCC(=O)NC(CC(C)C)c2ncnn2C)s1 (stereo not given) | i
O=c1cc(CNc2ccccc2)nc2nc(NCc3ccc(F)cc3)[nH]n12 | i
COc1cccc(Nc2nc(NCCC3=CCCCC3)nc3c2cnn3-c2ccccc2)c1 | i
COc1ccc(C(=O)Nc2ccccc2SCc2cc(=O)n3c(ncn3C(C)C)n2)cc1OC | i
Cc1ccc(NCc2cc(=O)n3[nH]c(NCc4ccccc4)nc3n2)cc1 | i
O=C1OCCCN1CCn1cnc(-c2ccccc2)c1-c1cccnc1 | i
O=C(Nc1nc2n(n1)C(c1c(F)cccc1Cl)C=C(c1ccc(Cl)cc1)N2)c1cccnc1 (stereo not given) | +
Cc1cc2c(cc1S(=O)(=O)N1CCCC1C(=O)N1CCc3ccccc31)OCC(=O)N2 (stereo not given) | +
O=S(=O)(NCCn1c(-c2ccccc2)nc2cccnc21)c1ccc(Cl)cc1 | i
CCN(CCOc1ccc(OC)cc1)C(=O)c1ncc(F)cc1F | i
CCCc1ccc(S(=O)(=O)NCc2nc3cccnc3n2C)cc1 | +
Cc1ccnc(C(NC(=O)c2ccc(O)c(Cl)c2)C2CC2)c1 (stereo not given) | i
CCc1cc(Sc2ccc(NC(=O)Nc3ccc(F)cc3)cc2)n2ncnc2n1 | i
Cc1ccc(-c2cc(N3CCN(S(C)(=O)=O)CC3)ncn2)cc1 | i
Cc1ccc(CNS(=O)(=O)c2ccc3c(c2)CCN3C(=O)CCC(=O)N2CCOCC2)o1 | i

Compound activity (PubChem)
